CYP2C9 act = human CYP2C9 activators, primary screen, biochemical, luminescence; Cytochrome P450 2C9 (Homo sapiens), P11712; recombinant CYP2C9, luciferin-H conversion; stronger effect = higher value; factor 1 = untreated enzyme, 0 = blocked; activation factor at 5 µM; actives 1.4% (n = 96,000);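 active = activation factor of 2 or more for CYP2C9 at a 5 µM dose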;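 note: 0 = sulfaphenazole-blocked wells and 1 = vehicle-only wells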
Target sequence (P11712 whole entry, looked up): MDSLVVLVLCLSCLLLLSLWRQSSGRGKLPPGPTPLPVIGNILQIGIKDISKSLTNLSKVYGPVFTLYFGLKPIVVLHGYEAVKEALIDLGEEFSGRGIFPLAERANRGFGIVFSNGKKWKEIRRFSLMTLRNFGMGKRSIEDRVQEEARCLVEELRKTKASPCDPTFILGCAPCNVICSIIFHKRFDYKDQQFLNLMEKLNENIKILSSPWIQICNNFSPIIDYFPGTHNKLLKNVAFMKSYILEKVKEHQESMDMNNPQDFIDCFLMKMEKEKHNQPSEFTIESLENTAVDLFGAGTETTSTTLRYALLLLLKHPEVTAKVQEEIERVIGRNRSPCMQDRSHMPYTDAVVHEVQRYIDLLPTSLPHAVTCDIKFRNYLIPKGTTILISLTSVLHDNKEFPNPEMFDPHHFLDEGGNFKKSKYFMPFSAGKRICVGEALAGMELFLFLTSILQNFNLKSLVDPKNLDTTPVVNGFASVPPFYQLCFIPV
Pyk2 oligo antag = antagonists of Pyk2 self-association, primary screen, Q293 cells, FERM NanoBiT luminescence, HTS; stronger effect = lower value; actives 0.83% (n = 99,000); Protein-tyrosine kinase 2-beta (Homo sapiens), Q14289; z-score (the deposit names both 25 µM and 10 µM); AID 1347419, 2020;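 active = Z-score of -3 or lower, scaled per plate to the spread of control and sample wells; inactive = z-score above -3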;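 note: negative z-score means lost luminescence so less FERM oligomerization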
CYP2C19 inh = blockers of cytochrome P450 2C19 activity – biochemical, luminescence, ADME assay, primary screen; P33261; CYP2C19 Supersomes, luciferin-H EGE luminescence, 30 min; inhibition, % at 5 µM; actives 21% (n = 96,000); AID 778, 2007;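 active = CYP2C19 inhibition above a set limit at 5 µM in the primary screen, cut at about 50% in these data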;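 note: plate controls were negative control wells for no effect and 2.5 mM tranylcypromine positive control for full effect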
Cav32 inh = Cav3.2 calcium influx blockers – cell-based, Fluo-4 calcium fluorescence, FDSS, MLSMR library, primary screen; B-score at 10 µM; Voltage-dependent T-type calcium channel subunit alpha-1H (Homo sapiens), O95180; AID 449739, 2010; Cav3.2-expressing cells; stronger effect = lower value; actives 4% (n = 100,000);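 active = single-dose well whose peak fluorescence ratio is a statistical outlier from its plate by either plate-standardised score or position-corrected B-score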
CYP2C9 inhib = blockers of cytochrome P450 2C9 activity – biochemical, luminescence, ADME assay, primary screen; CYP2C9 Supersomes, luciferin-H conversion; AID 777, 2007; actives 20% (n = 96,000); P11712; inhibition, % at 5 µM;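 active = blocking of liver enzyme CYP2C9 beyond about 50% at 5 µM, limit read from the data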
CYP2C19 activ = human CYP2C19 activators, primary screen, biochemical, luminescence; Cytochrome P450 2C19 (Homo sapiens), P33261; recombinant CYP2C19, luciferin-H EGE luminescence; stronger effect = higher value; 0 = fully inhibited enzyme, 1 = untreated enzyme; activation factor at 5 µM; 96,000 tested, under 10 active;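 active = activation factor of at least 2 at 5 µM in the primary screen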;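 note: 0 = wells with 2.5 mM tranylcypromine and 1 = vehicle-only wells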
* = called active by the depositor; / = not tested or not shown. In the library only some 27% were active in any assay of this set; here they are far more common.

SMILES	CYP2C9 act	Pyk2 oligo antag	CYP2C19 inh	Cav32 inh	CYP2C9 inhib	CYP2C19 activ
CCCC(C(=O)NCc1ccc(OC)cc1)N(Cc1ccco1)C(=O)c1snc(C(N)=O)c1N (configuration not stated)	0.5	-0.58	60*	-1.7	49	0.4
COc1ccc(CCNc2oc(COc3ccccc3F)nc2C#N)cc1	0	-0.52	94*	-5.9*	97*	0.1
COC(=O)c1c(C)[nH]c(C)c1-c1ccccc1Cl	0.5	-1.1	61*	-1.4	47	0.4
Cc1cc(SCC(N)=O)nc(SCC(=O)c2ccccc2)n1	1	0.12	20	0.8	4	0.8
COc1ccc(S(=O)(=O)NCC(c2cccnc2)N2CCN(c3ccccc3OC)CC2)cc1C (configuration not stated)	0.6	-1.8	74*	-0.27	43	0.3
Cc1noc(C)c1S(=O)(=O)Nc1ccc(C(=O)N2CCCCC2)cc1	0.5	1.2	23	2	52*	0.8
Cc1ccc(N2CCN(C(=S)c3ccc(N(C)C)cc3)CC2)cc1	0.2	0.54	83*	-1.9	77*	0.2
CSc1nc(C)cc(SCC(=O)Nc2ccc(Cl)cc2Cl)n1	/	0.43	/	-1.7	/	/
CCCOc1cc(C)c(S(=O)(=O)n2ccc(C)n2)cc1C	0.6	1.5	70*	-3.8*	37	0.3
Cc1n[nH]c(=S)n1/N=C/c1ccc(-c2ccccc2[N+](=O)[O-])o1	0.9	-0.17	12	0.075	8	0.9
Fc1ccc(Br)cc1C1C=C(c2ccc(Br)s2)Nc2ncnn21 (configuration not stated)	0.5	1.6	96*	-2.9*	46	0
O=C(Cn1ncc2c(=O)oc3ccccc3c21)NCCCN1CCCC1=O	0.9	/	80*	-0.18	11	0.2
C=CCOC(=O)Nc1c(C(=O)OC)[nH]c2ccc(Cl)cc12	0.9	0.18	3	/	14	1
COc1ccc(S(=O)(=O)N2CCSC2c2ccccc2)cc1 (configuration not stated)	1.6	0.14	99*	-2.8	-62	0
Nn1c(SCC(=O)NC2CCCCC2)nnc1-c1ccccc1	1.1	0.04	31	-0.25	-10	0.7
CCCOc1ccc(S(=O)(=O)NCCCN2CCOCC2)c2ccccc12	1.1	-0.08	99*	0.26	-7	0
O=C(CCCn1c(SCC(=O)NCC2CCCO2)nc2ccccc2c1=O)NCC1CCCO1 (configuration not stated)	0.6	0.94	24	0.31	44	0.8
CC(=O)c1ccc(OCC(O)CN2CCN(c3ccccn3)CC2)cc1 (configuration not stated)	0.8	/	34	0.09	19	0.7
O=C(NCc1cccnc1)c1ccc(COc2ccccc2Br)o1	0.4	1.4	79*	0.92	61*	0.2
Cc1c(NC(=O)NCCN2C(=O)C3C4C=CC(C4)C3C2=O)c(=O)n(-c2ccccc2)n1C (configuration not stated)	1	/	-10	0.7	-1	1.1
CCOC(=O)N1CCN(C(=O)/C(=C/c2cccc3ccccc23)NC(=O)c2ccc(OC)cc2)CC1	0.6	-2.4	12	-3.5	38	0.9
CCCCN1CCc2[nH]c(=S)[nH]c(=O)c2C1	/	0.7	/	/	/	/
CC1CCCCC1NC(=O)c1ccc(CNc2c(N3CCCC3)c(=O)c2=O)cc1 (configuration not stated)	1	/	-7	-0.65	5	1.1
CC(C(=O)Nc1ccc2c(c1)OCCO2)N1CCN(C(=O)c2ccco2)CC1 (configuration not stated)	0.9	0.28	-8	/	10	1.1
COC(=O)C(C(=O)NCC1CCCO1)C1CCCC1 (configuration not stated)	0.9	0.25	9	0.34	15	0.9
SMILES	CYP2C9 act	Pyk2 oligo antag	CYP2C19 inh	Cav32 inh	CYP2C9 inhib	CYP2C19 activ
Cc1nn2cc(-c3ccccc3)nc2s1	1	-0.12	22	1	1	0.8
CC(C)=CC/C=C1\CCC(C(=O)O)C(C(=O)O)C1 (configuration not stated)	0.9	1.2	-13	0.91	7	1.1
COc1ccc(Cc2nn3c(-c4cc(OC)c(OC)c(OC)c4)nnc3s2)cc1	0.3	-0.27	69*	-0.053	75*	0.3
COc1c(S(=O)(=O)n2nc(C)cc2C)ccc(Cl)c1Cl	2.3*	-0.52	52*	-2	-132	0.5
CCc1nc(NCCC(C)C)c(C#N)c2c1CCCC2	0.8	-0.56	1	1	17	1
Cc1cc(Cl)c(S(=O)(=O)NCc2ccccc2)cc1OCC(N)=O	1	0.34	4	1	4	1
COc1cc(-c2nn3c(-c4ccccn4)nnc3s2)cc(OC)c1OC	0.7	/	33	1.1	28	0.7
COc1ccc(CCN2C(=NC(=O)CC(C)C)SC3CS(=O)(=O)CC32)cc1 (configuration not stated)	0.4	-0.37	82*	2.9	56*	0.2
COc1ccccc1-n1c(SCC(=O)NC2CCCC2)nc2cccnc21	0.8	-0.49	16	-0.029	20	0.8
CCOC(=O)Nc1sc(=S)n(C)c1C	/	-0.48	/	0.55	/	/
COc1cc(C(c2nnnn2C(C)(C)C)N2CCN(c3nc4ccccc4s3)CC2)ccc1O (configuration not stated)	0	-0.92	61*	-2.3	97*	0.4
CC(C)CCNC(=O)NC(=O)COC(=O)/C=C/c1cnc2ccccc2n1	0.5	-1.2	23	/	46	0.8
O=C(Nc1ccc(Cl)cc1)OCc1cncs1	0.1	0.92	98*	-0.25	89*	0
O=C(O)CN1CCN(Cc2ccc(F)cc2Cl)C1=O	/	0.78	/	0.18	/	/
ON1C(c2ccccc2C(F)(F)F)N(O)[C@H]2CCCC[C@H]21 (some centres not stated)	1	0.6	24	1	-2	0.8
CN(CC(=O)N1CCc2ccccc21)S(=O)(=O)c1cccs1	3*	0.98	89*	-0.011	-199	0.1
O=C(Nc1nc2ccccc2s1)C1CC(=O)N(c2ccccc2)C1 (configuration not stated)	0.8	-0.29	7	-5.1*	22	0.9
Cc1ccc(C(=O)CC(=O)c2cccc(F)c2)c(O)c1	0.3	-1.2	95*	-2.4	72*	0
C=CCc1ccc(OCCCCCN2CCOCC2)c(OC)c1	0.8	1.6	64*	/	17	0.4
O=C(Nc1ccccc1)N(C1=NCCCCS1)c1cccc2ccccc12	0.8	-1.3	61*	0.11	20	0.4
